# According to PubChem BioAssay (NCI):
# The panel holds about 79,000 compounds, 15% with a hit somewhere; the sample as a whole holds those more often. A number with no mark means an inactive call. Activity calls are given as the source filed them. Cut-off read from the data, not from the text of the source: active = growth inhibition above about 70%; inactive = the rest.
# What was measured:
# [1] = NCI Yeast Anticancer Drug Screen. Data for the rad50 strain (AID 155);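 note: 0% = growth of vehicle-only cultures of the same strain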; details: S. cerevisiae rad50 strain growth inhibition, active compounds read high
# Outline: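 Readout: growth inhibition relative to vehicle-treated cultures. Compound exposure was carried out in a genetically defined yeast strain deficient in DNA damage repair.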
# [2] = NCI Yeast Anticancer Drug Screen. Data for the mec2-1 strain (AID 157); details: S. cerevisiae mec2-1 strain, active compounds read high
# Outline: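 Vehicle-treated cultures served as reference for growth inhibition of compound-exposed mec2-1 yeast.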
# [3] = NCI Yeast Anticancer Drug Screen. Data for the sgs1 mgt1 strain (AID 161);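 note: 0% = growth of cultures given vehicle only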; details: S. cerevisiae sgs1 mgt1 strain, active compounds read high
# Outline: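 Genetically altered yeast, compound exposure, growth inhibition relative to vehicle.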
# [4] = NCI Yeast Anticancer Drug Screen. Data for the cln2 rad14 strain (AID 165);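 note: 0% = growth equal to vehicle treated cultures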; details: S. cerevisiae cln2 rad14 strain, active compounds read high
# Outline: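 Each compound was tested on cln2 rad14 yeast. Inhibition of growth was calculated against vehicle-exposed controls.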
# [5] = NCI Yeast Anticancer Drug Screen. Data for the bub3 strain (AID 167); details: S. cerevisiae bub3 mutant strain, active compounds read high
# Outline: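 Readout: yeast growth inhibition, expressed relative to vehicle-only wells. The test organism is a mutant strain from a panel with lesions in DNA repair or checkpoint genes.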
# [6] = NCI Yeast Anticancer Drug Screen. Data for the mlh1 rad18 strain (AID 175); details: S. cerevisiae mlh1 rad18 strain growth inhibition, active compounds read high
# Outline: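 Vehicle-treated cultures served as the reference for growth inhibition in a yeast strain carrying DNA damage repair alterations exposed to each compound.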
# [7] = at 5.0 µM (retest, dose inferred, filed as 0.5)
# [8] = at 50.0 µM (retest, dose inferred, filed as 5.0)
Compound,"growth inhibition [1, 7] [%]","growth inhibition [1, 8]",growth inhibition ([1]; at 50.0 µM),"growth inhibition [2, 7] [%]","growth inhibition [2, 8]",growth inhibition ([2]; at 50.0 µM),"growth inhibition [3, 7] [%]","growth inhibition [3, 8]",growth inhibition ([3]; at 50.0 µM),"growth inhibition [4, 7] [%]","growth inhibition [4, 8]",growth inhibition ([4]; at 50.0 µM),"growth inhibition [5, 7] [%]","growth inhibition [5, 8]",growth inhibition ([5]; at 50.0 µM),"growth inhibition [6, 7] [%]","growth inhibition [6, 8]",growth inhibition ([6]; at 50.0 µM)
Cc1cc(Cl)ccc1N1C(=O)C(=O)C(c2nc3ccccc3o2)C(=O)C1=O,31,98% (active),86.3% (active),21,99% (active),64.7%,38,98% (active),88.8% (active),31,98% (active),79.9% (active),22,96% (active),49.1%,25,96% (active),87.8% (active)
O=[N+]([O-])c1ccc2c(c1)/C(=N/O)c1ccccc1-2,21,49%,88.3% (active),0,7%,28.4%,4,20%,70%,-10,4%,46.2%,8,29%,18.8%,19,38%,81% (active)
Clc1nc(Cl)c(Cl)c(-c2ccccc2)n1,35,75% (active),90.3% (active),29,70% (active),92.7% (active),18,77% (active),89% (active),17,73% (active),84.8% (active),12,86% (active),85% (active),55,77% (active),87.3% (active)
Cc1cnc2cccc(Cl)c2c1Cl,3,27%,80.8% (active),17,11%,28.4%,19,6%,35.5%,-42,4%,34%,-4,14%,27%,-15,31%,20.6%
C1=Nc2ccccc2/C1=C/c1ccccc1,10,22%,72.9% (active),-9,20%,48.8%,-13,19%,49.7%,27,26%,40%,9,38%,64.4%,2,50%,52.1%
COc1ccc(OC)c(NC(=O)CCCC(=O)CC(=O)c2cccnc2)c1,63,62%,4.45%,50,53%,1.8%,69,70% (active),-5.2%,53,55%,39.8%,57,62%,-4.8%,63,63%,-8.55%
CS(=O)(=O)c1nnnn1-c1ccccc1,-21,93% (active),99.2% (active),-24,97% (active),99.5% (active),-18,96% (active),99% (active),-49,94% (active),97.3% (active),-34,95% (active),99.4% (active),-62,96% (active),99.5% (active)
O=C(O)/C(Cl)=C(\Cl)C(=O)Nc1c(Cl)cccc1Cl,-9,7%,19.1%,-3,-7%,51.1%,-13,6%,38.2%,1,5%,36.4%,3,2%,29.2%,19,2%,16.1%
CCCCC(CCCC)=NNC(=S)SC,4,85% (active),83.9% (active),5,62%,45.1%,3,79% (active),66%,-3,17%,-27.6%,2,80% (active),74.1% (active),-3,87% (active),56.9%
O=[N+]([O-])c1ccc(Cl)cc1C(Nc1nncs1)Nc1nncs1,8,81% (active),74.7% (active),7,76% (active),40.6%,17,84% (active),86% (active),2,55%,41.2%,-1,58%,57.4%,0,88% (active),80% (active)
